Measured values published in PubChem BioAssay (NCI).
About 79,000 compounds went through this panel and 15% of them were active in at least one assay; those are over-represented in the sample as a whole. Calls of active or inactive are those of the source. Cut-off read from the data, not from the text of the source: active = growth inhibition above about 70%; inactive = the rest.

Tests used:
[1] = NCI Yeast Anticancer Drug Screen. Data for the rad50 strain (AID 155);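 note: 0% = growth of vehicle-only cultures of the same strain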; settings: S. cerevisiae rad50 strain growth inhibition, hits give high values
Outline: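 Yeast carrying a defined DNA repair defect were exposed to test compounds, and growth was compared with vehicle-treated controls to give percent inhibition.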

[2] = NCI Yeast Anticancer Drug Screen. Data for the mec2-1 strain (AID 157); settings: S. cerevisiae mec2-1 strain, hits give high values
Outline: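 Strain: mec2-1 (DNA repair/cell cycle alteration). Compound exposure, then growth measured; inhibition expressed relative to vehicle.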

[3] = NCI Yeast Anticancer Drug Screen. Data for the sgs1 mgt1 strain (AID 161);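 note: 0% = growth of cultures given vehicle only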; settings: S. cerevisiae sgs1 mgt1 strain, hits give high values
Outline: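 Inhibition of yeast growth, normalised to vehicle-treated controls, is reported for a strain bearing genetic alterations in DNA damage repair.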

[4] = NCI Yeast Anticancer Drug Screen. Data for the cln2 rad14 strain (AID 165);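 note: 0% = growth equal to vehicle treated cultures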; settings: S. cerevisiae cln2 rad14 strain, hits give high values
Outline: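 Compounds are applied to the cln2 rad14 yeast strain, and growth is then compared with that of vehicle-treated cultures to give inhibition.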

[5] = NCI Yeast Anticancer Drug Screen. Data for the bub3 strain (AID 167); settings: S. cerevisiae bub3 mutant strain, hits give high values
Outline: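 Compounds were applied to a genetically altered yeast strain carrying a cell-cycle control defect. Growth inhibition was scored against vehicle-treated controls.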

[6] = NCI Yeast Anticancer Drug Screen. Data for the mlh1 rad18 strain (AID 175); settings: S. cerevisiae mlh1 rad18 strain growth inhibition, hits give high values
Outline: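 Read-out is yeast growth inhibition, calculated against vehicle-only controls. The compound was applied to a strain engineered with DNA damage repair alterations.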

[7] = at 5.0 µM (retest, dose inferred, filed as 0.5)
[8] = at 50.0 µM (retest, dose inferred, filed as 5.0)

Measured: growth inhibition

CC1=C(\C=C/C(C)=N/N=C(C)\C=C\C2=C(C)CCCC2(C)C)C(C)(C)CCC1
active: [1]; at 50.0 µM 70.8% | [3]; at 50.0 µM 71%
inactive: [1]; [7] 3% | [1]; [8] 31% | [2]; [7] 9% | [2]; [8] 52% | [2]; at 50.0 µM 28.7% | [3]; [7] 27% | [3]; [8] 51% | [4]; [7] 3% | [4]; [8] 7% | [4]; at 50.0 µM 28.2% | [5]; [7] -2% | [5]; [8] 4% | [5]; at 50.0 µM 23.7% | [6]; [7] 24% | [6]; [8] 49% | [6]; at 50.0 µM 44.2%

COc1cc(Nc2ccc(Oc3ccc(O)cc3)cc2)c2ncccc2c1
inactive: [1]; [7] 6% | [1]; [8] 31% | [1]; at 50.0 µM 42.5% | [2]; [7] -12% | [2]; [8] 51% | [2]; at 50.0 µM 53.1% | [3]; [7] -12% | [3]; [8] 34% | [3]; at 50.0 µM 22.4% | [4]; [7] 2% | [4]; [8] 22% | [4]; at 50.0 µM 57.4% | [5]; [7] -9% | [5]; [8] 5% | [5]; at 50.0 µM 7.85% | [6]; [7] 14% | [6]; [8] 59%
active: [6]; at 50.0 µM 76%

CC(C)(CC(=O)NNc1ccccc1)C(=O)O
active: [1]; [8] 72% | [3]; at 50.0 µM 72% | [4]; [8] 82% | [4]; at 50.0 µM 79.2% | [5]; [8] 94% | [5]; at 50.0 µM 89.5% | [6]; [8] 95% | [6]; at 50.0 µM 85.8%
inactive: [1]; [7] 7% | [1]; at 50.0 µM 57.6% | [2]; [7] 4% | [2]; [8] 61% | [2]; at 50.0 µM 20.2% | [3]; [7] 14% | [3]; [8] 60% | [4]; [7] 19% | [5]; [7] 22% | [6]; [7] 32%

CCCOc1ccc(/C=N/NC(N)=S)cc1
inactive: [1]; [7] 16% | [1]; at 50.0 µM 42.1% | [2]; [7] 0% | [2]; [8] 50% | [2]; at 50.0 µM 59.5% | [3]; [7] 16% | [3]; at 50.0 µM 69.7% | [4]; [7] 7% | [4]; [8] 65% | [5]; [7] -72% | [5]; at 50.0 µM 63.7% | [6]; [7] 12% | [6]; at 50.0 µM 67.3%
active: [1]; [8] 73% | [3]; [8] 74% | [4]; at 50.0 µM 76.5% | [5]; [8] 70% | [6]; [8] 75%

COc1cc2cc[n+]3c4ccc([N+](=O)[O-])cc4ccc3c2cc1OC
active: [1]; [7] 73% | [1]; [8] 81% | [2]; [8] 73% | [3]; [8] 80% | [3]; at 50.0 µM 70% | [4]; [8] 71% | [5]; [8] 81%
inactive: [1]; at 50.0 µM 44.8% | [2]; [7] 14% | [2]; at 50.0 µM 55.5% | [3]; [7] 42% | [4]; [7] 31% | [4]; at 50.0 µM 68.3% | [5]; [7] 43% | [5]; at 50.0 µM 57.7% | [6]; [7] 66% | [6]; [8] 69% | [6]; at 50.0 µM 46%

Cc1ccc(S(=O)(=O)CC2COC(CS(=O)(=O)c3ccc(C)cc3)CO2)cc1 (stereo not given)
inactive: [1]; [7] 2% | [1]; [8] 3% | [1]; at 50.0 µM -14.7% | [2]; [7] 1% | [2]; [8] 6% | [2]; at 50.0 µM 33.7% | [3]; [7] 10% | [3]; [8] -6% | [3]; at 50.0 µM 3% | [4]; [7] 8% | [4]; [8] 5% | [4]; at 50.0 µM 33.1% | [5]; [7] 2% | [5]; [8] 11% | [5]; at 50.0 µM 66.4% | [6]; [7] -2% | [6]; [8] 1% | [6]; at 50.0 µM 28.8%

CN(C)c1ccc(/C=C(/C#N)c2ccc(Cl)cc2)cc1
inactive: [1]; [7] -16% | [1]; [8] -18% | [1]; at 50.0 µM 3.45% | [2]; [7] 0% | [2]; [8] 8% | [2]; at 50.0 µM 13.2% | [3]; [7] 3% | [3]; [8] 15% | [3]; at 50.0 µM -10.3% | [4]; [7] 27% | [4]; [8] -6% | [4]; at 50.0 µM 64.4% | [5]; [7] 6% | [5]; [8] -25% | [5]; at 50.0 µM 7% | [6]; [7] -17% | [6]; [8] -18% | [6]; at 50.0 µM 5.5%

C/C(=N\NC(N)=S)c1ccc(Oc2ccccc2)cc1
inactive: [1]; [7] 50% | [2]; [7] 43% | [3]; [7] 65% | [4]; [7] 27% | [5]; [7] 35% | [6]; [7] 63%
active: [1]; [8] 77% | [1]; at 50.0 µM 98.9% | [2]; [8] 75% | [2]; at 50.0 µM 98.5% | [3]; [8] 93% | [3]; at 50.0 µM 99% | [4]; [8] 70% | [4]; at 50.0 µM 98.5% | [5]; [8] 70% | [5]; at 50.0 µM 98.8% | [6]; [8] 89% | [6]; at 50.0 µM 97.8%

O=C(Cc1ccccc1)NNc1nc(NNC(=O)c2ccncc2)nc(Nc2ccccc2)n1
inactive: [1]; [7] 11% | [1]; [8] 18% | [1]; at 50.0 µM 26% | [2]; [7] -9% | [2]; [8] 11% | [2]; at 50.0 µM 10.4% | [3]; [7] 12% | [3]; [8] 11% | [3]; at 50.0 µM 33.3% | [4]; [7] -10% | [4]; [8] 21% | [4]; at 50.0 µM -2.6% | [5]; [7] -10% | [5]; [8] 19% | [5]; at 50.0 µM 36.6% | [6]; [7] 13% | [6]; [8] 25% | [6]; at 50.0 µM 51.1%

COc1ccc(N=NN(C)C)cc1
active: [1]; at 50.0 µM 97% | [2]; at 50.0 µM 70.3% | [3]; at 50.0 µM 83.7% | [4]; at 50.0 µM 76.5% | [5]; at 50.0 µM 72% | [6]; [8] 92% | [6]; at 50.0 µM 94.6%
inactive: [1]; [7] -13% | [1]; [8] 65% | [2]; [7] 13% | [2]; [8] 28% | [3]; [7] -7% | [3]; [8] 35% | [4]; [7] -42% | [4]; [8] 26% | [5]; [7] -12% | [5]; [8] 50% | [6]; [7] 17%
